Outcome and AC50 data for 30 compounds are collected here from PubChem BioAssay (EPA / NIEHS).

By AC50 is commonly meant the concentration giving half of the maximal activity seen.

Values joined by “and” are separate entries in the source; they are usually repeats but may differ in a detail not shown here. Equal values may be shown once. Where a structure was tested more than once in an assay, its records may differ in their call. Active and inactive are the calls of the source. How the source made its calls: active means hit-call score of the fitted dose curve at least 0.9, where 1 is the maximum; inactive means score below 0.9.

A short description of the first test: ATG_MRE_CIS: Attagene CIS-FACTORIAL HepG2 Assay for human Metal Responsive Element (MRE) (AID 2282954). To be noted: HepG2 MRE cis-reporter transcription, Attagene multiplex; actives raise or lower the signal. In short, it runs like this:
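HepG2 cells transiently transfected with cis-element-driven reporter units; mRNA measured 24 h after dosing. Reporter transcripts quantified by RT-PCR, FAM labelling, HpaI digestion and capillary electrophoresis; bidirectional fit versus DMSO.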
In the case of `CCCCOC(=O)[C@@H](C)Oc1ccc(Oc2ccc(C(F)(F)F)cn2)cc1`, the result was inactive.

Turning to `CCOC(=O)c1ccc(O)cc1`, the outcome was inactive.

As to `COC(=O)c1ccccc1S(=O)(=O)NC(=O)Nc1nc(OC(F)F)cc(OC(F)F)n1`, the outcome was inactive.

Regarding `COC(=O)c1cccc(C)c1S(=O)(=O)NC(=O)Nc1nc(OCC(F)(F)F)nc(N(C)C)n1`, the compound was called inactive.

Turning to `CCC(O)=C1C(=O)CC(C(=O)O)CC1=O` (configuration not stated), the outcome was inactive.

In the case of `CCCCOC(=O)C(C)Oc1ccc(Oc2ccc(C(F)(F)F)cn2)cc1` (configuration not stated), the compound was called inactive.

For `COC(=O)CSc1cc(N=c2sc(=O)n3n2CCCC3)c(F)cc1Cl`, the compound was called inactive.

As to `COc1nc(C)nc(NC(=O)NS(=O)(=O)c2ccccc2OCCCl)n1`, the call was inactive.

For `N[C@@H](Cc1cc(I)c(Oc2ccc(O)c(I)c2)c(I)c1)C(=O)O`, the AC50 is 50.6 µM (active) and 23.7 µM (active) and 94 µM (active); the compound was classed as inactive.

For the compound `CCCCC(CC)CN1C(=O)C2C3C=CC(C3)C2C1=O` (configuration not stated), the AC50 was 68.5 µM (active).

Consider `C[C@]12CC[C@@H]3c4ccc(O)cc4C[C@@H](CCCCCCCCCS(=O)CCCC(F)(F)C(F)(F)F)[C@H]3[C@@H]1CC[C@@H]2O` (some centres not stated), for which the AC50 is 1.39 µM (active) and the compound was called inactive.

In the case of `CC(C)CCCCCCc1ccc(O)cc1`, the half-maximal activity concentration (AC50) was 16.3 µM (active) and 17.6 µM (active); the result was inactive.

On to `O=C(c1ccc(O)cc1O)c1ccc(O)cc1O`, for which the compound was classed as inactive.

In the case of `CN(C)C(=O)Nc1ccc(Cl)c(Cl)c1`, the AC50 was 77.4 µM (active) and the result was inactive.

As to `COCCO`, the outcome was inactive.

Take `N#CSCSc1nc2ccccc2s1`: the call was inactive.

As to `CCOC(=O)COc1cc(-n2ncc(C(F)(F)F)c(C)c2=O)c(F)cc1Cl`, the result was inactive.

Regarding `C#C[C@]1(O)CC[C@H]2[C@@H]3CCC4=CC(=O)CC[C@@H]4[C@H]3CC[C@@]21CC`, the call was inactive.

With `CCCN(CCC)c1c([N+](=O)[O-])cc(C(F)(F)F)c(N)c1[N+](=O)[O-]`, the AC50 was 32.5 µM (active).

With `COC(=O)c1ccccc1C(=O)O`, the compound was called inactive.

Regarding `C=CCOC(Cn1ccnc1)c1ccc(Cl)cc1Cl` (configuration not stated), the AC50 is 24.5 µM (active).

Consider `CSC(=O)c1cccc2nnsc12`, for which the call was inactive.

For the compound `CC(=O)S[C@@H]1CC2=CC(=O)CC[C@]2(C)[C@H]2CC[C@@]3(C)[C@@H](CC[C@@]34CCC(=O)O4)[C@H]12`, the AC50 was 76.9 µM (active) [middle of 4 runs] and the compound was classed as inactive.

With `c1ccc2[nH]c(-c3cscn3)nc2c1`, the result was inactive.

On to `C[C@]12C[C@H](O)[C@H]3[C@@H](CCC4=CC(=O)CC[C@@]43C)[C@@H]1CC[C@@H]2C(=O)CO`, for which the compound was classed as inactive.

As for `OB(O)O`, the compound was classed as inactive.

As for `S=C(S)NCCNC(=S)S.[Mn+2].[S-]C([S-])=NCCN=C([S-])[S-].[Zn+2]`, the compound was called inactive.

On to `COC(=O)c1ccc(CNS(C)(=O)=O)cc1S(=O)(=O)NC(=O)Nc1nc(OC)cc(OC)n1`, for which the compound was classed as inactive.

As for `O=C(c1ccccc1)C1CCCCC1`, the compound was called inactive.

`COC(=O)c1c(Cl)nn(C)c1S(=O)(=O)NC(=O)Nc1nc(OC)cc(OC)n1`: the result was inactive.

A short description of a further test: ATG_PBREM_CIS: Attagene CIS-FACTORIAL HepG2 Assay for human Phenobarbital-responsive Enhancer Module (PBREM) (AID 2282955). To be noted: HepG2 PBREM cis-reporter, Attagene multiplexed transcription; actives raise or lower the signal. In short, it runs like this: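 After a 24 h incubation with test chemical, transfected HepG2 cells yield total RNA; reporter-specific RT-PCR products are fluorescently labelled, HpaI-digested and resolved by capillary electrophoresis against ROX size standards.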
Consider `CCCCOC(=O)[C@@H](C)Oc1ccc(Oc2ccc(C(F)(F)F)cn2)cc1`, for which the result was inactive.

`CCOC(=O)c1ccc(O)cc1`: the result was inactive.

In the case of `COC(=O)c1ccccc1S(=O)(=O)NC(=O)Nc1nc(OC(F)F)cc(OC(F)F)n1`, the outcome was inactive.

With `COC(=O)c1cccc(C)c1S(=O)(=O)NC(=O)Nc1nc(OCC(F)(F)F)nc(N(C)C)n1`, the result was inactive.

With `CCC(O)=C1C(=O)CC(C(=O)O)CC1=O` (configuration not stated), the outcome was inactive.

With `CCCCOC(=O)C(C)Oc1ccc(Oc2ccc(C(F)(F)F)cn2)cc1` (configuration not stated), the result was inactive.

`COC(=O)CSc1cc(N=c2sc(=O)n3n2CCCC3)c(F)cc1Cl`: the result was inactive.

As to `COc1nc(C)nc(NC(=O)NS(=O)(=O)c2ccccc2OCCCl)n1`, the outcome was inactive.

Consider `N[C@@H](Cc1cc(I)c(Oc2ccc(O)c(I)c2)c(I)c1)C(=O)O`, for which the AC50 is 24.4 µM (active) and the outcome was inactive.

`CCCCC(CC)CN1C(=O)C2C3C=CC(C3)C2C1=O` (configuration not stated): the half-maximal activity concentration (AC50) was 50 µM (active).

As for `C[C@]12CC[C@@H]3c4ccc(O)cc4C[C@@H](CCCCCCCCCS(=O)CCCC(F)(F)C(F)(F)F)[C@H]3[C@@H]1CC[C@@H]2O` (some centres not stated), the AC50 was 0.376 µM (active) and the result was inactive.

On to `CC(C)CCCCCCc1ccc(O)cc1`, for which the AC50 is 15.8 µM (active) and the result was inactive.

In the case of `O=C(c1ccc(O)cc1O)c1ccc(O)cc1O`, the result was inactive.

`CN(C)C(=O)Nc1ccc(Cl)c(Cl)c1`: the outcome was inactive.

For the compound `COCCO`, the result was inactive.

For `N#CSCSc1nc2ccccc2s1`, the result was inactive.

As for `CCOC(=O)COc1cc(-n2ncc(C(F)(F)F)c(C)c2=O)c(F)cc1Cl`, the outcome was inactive.

For the compound `CCCN(CCC)c1c([N+](=O)[O-])cc(C(F)(F)F)c(N)c1[N+](=O)[O-]`, the AC50 was 29.7 µM (active).

With `COC(=O)c1ccccc1C(=O)O`, the outcome was inactive.

`C=CCOC(Cn1ccnc1)c1ccc(Cl)cc1Cl` (configuration not stated): the result was inactive.

For the compound `CSC(=O)c1cccc2nnsc12`, the outcome was inactive.

Regarding `CC(=O)S[C@@H]1CC2=CC(=O)CC[C@]2(C)[C@H]2CC[C@@]3(C)[C@@H](CC[C@@]34CCC(=O)O4)[C@H]12`, the result was inactive.

Consider `c1ccc2[nH]c(-c3cscn3)nc2c1`, for which the result was inactive.

Consider `C[C@]12C[C@H](O)[C@H]3[C@@H](CCC4=CC(=O)CC[C@@]43C)[C@@H]1CC[C@@H]2C(=O)CO`, for which the outcome was inactive.

With `OB(O)O`, the result was inactive.

Regarding `COC(=O)c1ccc(CNS(C)(=O)=O)cc1S(=O)(=O)NC(=O)Nc1nc(OC)cc(OC)n1`, the outcome was inactive.

With `O=C(c1ccccc1)C1CCCCC1`, the AC50 was 53.2 µM (active) and the outcome was inactive.

With `COC(=O)c1c(Cl)nn(C)c1S(=O)(=O)NC(=O)Nc1nc(OC)cc(OC)n1`, the outcome was inactive.
